Laboratory results: PubChem BioAssay AID1159580 (chemical genetic matrix, 2015)
Where “and” joins values, the source holds several entries; their conditions need not be identical. Equal values may be shown once. About 2,000 (36%) of roughly 5,500 compounds were called active. Not shown: some 18% with an inconclusive outcome. This is one part of the list. Values without a mark were called inactive. No stated cut-off is given here; in the data, active means normalized growth mostly below about 0.91 (no sharp cut-off); inconclusive means no clear call, values can overlap the other calls; inactive means mostly above about 0.92.

Experiment: chemical genetic growth profiling, strain panel (AID 1159580);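 further: tested at 20 µM; growth read once vehicle control cultures reached saturation at 30 °C; 1 = growth at the plate median or of vehicle wells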
Conditions: S. cerevisiae deletion strains, growth OD
[1] = locus YGR078C, strain PAC10, stronger effect = lower value

## O=C(O)CN(CCOCCOCCN(CC(=O)O)CC(=O)O)CC(=O)O
Locus YAL013W, strain DEP1, stronger effect = lower value
  normalized growth: 1.03
Locus YAL040C, strain CLN3, stronger effect = lower value
  normalized growth: 0.99
Locus YCL061C, strain MRC1 (second series), stronger effect = lower value
  normalized growth: 1
Locus YDR363W, strain ESC2, stronger effect = lower value
  normalized growth: 1
Locus YER002W, strain NOP16, stronger effect = lower value
  normalized growth: 0.996
[1]
  normalized growth: 1.01
Locus YMR263W, strain SAP30, stronger effect = lower value
  normalized growth: 1
Locus YNL175C, strain NOP13, stronger effect = lower value
  normalized growth: 0.996
Locus YNL197C, strain WHI3, stronger effect = lower value
  normalized growth: 1
Locus YNL224C, strain SQS1, stronger effect = lower value
  normalized growth: 0.992
Locus YNL322C, strain KRE1, stronger effect = lower value
  normalized growth: 1.02
Locus YOR083W, strain WHI5 (second series), stronger effect = lower value
  normalized growth: 1.01
Locus YPL055C, strain LGE1, stronger effect = lower value
  normalized growth: 1.06

## O=C(O)CN(CCN(CC(=O)O)CC(=O)O)CC(=O)O
Locus YBR021W, strain FUR4, stronger effect = lower value
  normalized growth: 1.04
Locus YBR229C, strain ROT2, stronger effect = lower value
  normalized growth: 0.995
Locus YCL029C, strain bik1, stronger effect = lower value
  normalized growth: 0.958
Locus YDL035C, strain GPR1, stronger effect = lower value
  normalized growth: 0.869
Locus YDL074C, strain BRE1, stronger effect = lower value
  normalized growth: 0.885
Locus YDL101C, strain DUN1, stronger effect = lower value
  normalized growth: 0.889 (active)
Locus YDL185W, strain tfp1, stronger effect = lower value
  normalized growth: 0.282 (active)
Locus YDL192W, strain arf1, stronger effect = lower value
  normalized growth: 0.826 (active)
Locus YDR101C, strain arx1, stronger effect = lower value
  normalized growth: 0.989
Locus YDR162C, strain NBP2, stronger effect = lower value
  normalized growth: 0.918
Locus YDR318W, strain mcm21, stronger effect = lower value
  normalized growth: 0.817 (active)
Locus YDR388W, stronger effect = lower value
  normalized growth: 1.02
Locus YDR502C, strain sam2, stronger effect = lower value
  normalized growth: 0.769 (active)
Locus YEL061C, strain CIN8, stronger effect = lower value
  normalized growth: 0.934
Locus YER110C, stronger effect = lower value
  normalized growth: 0.938
Locus YER155C, strain BEM2, stronger effect = lower value
  normalized growth: 1.01
Locus YER167W, strain BCK2, stronger effect = lower value
  normalized growth: 0.936
Locus YGL078C, strain dbp3, stronger effect = lower value
  normalized growth: 0.985
Locus YGL086W, strain mad1, stronger effect = lower value
  normalized growth: 0.79 (active)
Locus YGL248W, strain PDE1, stronger effect = lower value
  normalized growth: 0.826 (active)
[1]
  normalized growth: 0.82 (active)
Locus YGR135W, strain pre9, stronger effect = lower value
  normalized growth: 0.819 (active)
Locus YGR229C, strain SMI1, stronger effect = lower value
  normalized growth: 0.774 (active)
Locus YGR252W, strain gcn5, stronger effect = lower value
  normalized growth: 0.994
Locus YHR030C, strain SLT2, stronger effect = lower value
  normalized growth: 0.97 and 0.976
Locus YHR079C, strain IRE1 (second series), stronger effect = lower value
  normalized growth: 0.991
Locus YHR079C, strain IRE1, stronger effect = lower value
  normalized growth: 0.934
Locus YHR094C, strain hxt1, stronger effect = lower value
  normalized growth: 0.994
Locus YHR129C, strain ARP1, stronger effect = lower value
  normalized growth: 0.87 (active)
Locus YHR200W, strain rpn10, stronger effect = lower value
  normalized growth: 0.893 (active)
Locus YIL066C, strain RNR3, stronger effect = lower value
  normalized growth: 0.925
Locus YIL073C, strain SPO22, stronger effect = lower value
  normalized growth: 1.99 [resistant] (active)
Locus YIL125W, strain kgd1, stronger effect = lower value
  normalized growth: 1.01
Locus YIR030C, strain dcg1, stronger effect = lower value
  normalized growth: 0.96
Locus YJL095W, strain BCK1, stronger effect = lower value
  normalized growth: 0.849 and 0.971
Locus YJL134W, strain LCB3, stronger effect = lower value
  normalized growth: 0.972
Locus YJL168C, strain set2, stronger effect = lower value
  normalized growth: 0.989
Locus YJL187C, strain SWE1 (second series), stronger effect = lower value
  normalized growth: 0.861 (active)
Locus YJR043C, strain POL32, stronger effect = lower value
  normalized growth: 0.891
Locus YJR066W, strain TOR1, stronger effect = lower value
  normalized growth: 0.888
Locus YKL009W, strain mrt4, stronger effect = lower value
  normalized growth: 0.97
Locus YKL068W, stronger effect = lower value
  normalized growth: 0.996
Locus YKL085W, strain MDH1 (second series), stronger effect = lower value
  normalized growth: 1.03
Locus YKL085W, strain MDH1, stronger effect = lower value
  normalized growth: 1.03
Locus YKL190W, strain CNB1, stronger effect = lower value
  normalized growth: 0.94
Locus YKR001C, strain vps1, stronger effect = lower value
  normalized growth: 0.769 (active)
Locus YLR039C, strain RIC1, stronger effect = lower value
  normalized growth: 0.914
Locus YLR058C, strain SHM2, stronger effect = lower value
  normalized growth: 0.863 (active)
Locus YLR102C, strain apc9, stronger effect = lower value
  normalized growth: 0.995
Locus YLR113W, strain HOG1, stronger effect = lower value
  normalized growth: 1.09
Locus YLR262C, strain YPT6, stronger effect = lower value
  normalized growth: 0.827
Locus YLR268W, strain sec22, stronger effect = lower value
  normalized growth: 0.801 (active)
Locus YLR330W, strain CHS5, stronger effect = lower value
  normalized growth: 0.944
Locus YLR342W, strain FKS1 (second series), stronger effect = lower value
  normalized growth: 0.871
Locus YLR371W, strain rom2, stronger effect = lower value
  normalized growth: 0.984
Locus YLR418C, strain cdc73, stronger effect = lower value
  normalized growth: 0.764 (active)
Locus YML016C, strain PPZ1, stronger effect = lower value
  normalized growth: 0.934
Locus YML032C, strain rad52, stronger effect = lower value
  normalized growth: 0.937
Locus YML124C, strain tub3, stronger effect = lower value
  normalized growth: 0.979
Locus YMR078C, strain ctf18, stronger effect = lower value
  normalized growth: 0.99
Locus YMR223W, strain ubp8, stronger effect = lower value
  normalized growth: 0.793 (active)
Locus YMR307W, strain GAS1, stronger effect = lower value
  normalized growth: 0.928
Locus YNL067W, strain RPL9B, stronger effect = lower value
  normalized growth: 0.813 (active)
Locus YNL153C, strain GIM3, stronger effect = lower value
  normalized growth: 0.834 (active)
Locus YNL183C, strain NPR1, stronger effect = lower value
  normalized growth: 0.973
Locus YNL233W, strain BNI4, stronger effect = lower value
  normalized growth: 0.847 (active)
Locus YNL250W, strain rad50, stronger effect = lower value
  normalized growth: 1.01
Locus YNL271C, strain bni1, stronger effect = lower value
  normalized growth: 0.982
Locus YNL298W, strain CLA4, stronger effect = lower value
  normalized growth: 0.99
Locus YNL307C, strain MCK1, stronger effect = lower value
  normalized growth: 0.991
Locus YNR052C, strain pop2, stronger effect = lower value
  normalized growth: 0.953
Locus YOL006C, strain TOP1, stronger effect = lower value
  normalized growth: 1.23
Locus YOL012C, strain htz1
  normalized growth: 0.486
Locus YOL147C, strain pex11, stronger effect = lower value
  normalized growth: 0.983
Locus YOR061W, strain CKA2, stronger effect = lower value
  normalized growth: 0.913
Locus YOR069W, strain VPS5, stronger effect = lower value
  normalized growth: 0.947
Locus YOR136W, strain idh2, stronger effect = lower value
  normalized growth: 0.909 (active)
Locus YOR144C, strain elg1, stronger effect = lower value
  normalized growth: 0.976
Locus YOR184W, strain ser1, stronger effect = lower value
  normalized growth: 0.699 (active)
Locus YOR231W, strain MKK1, stronger effect = lower value
  normalized growth: 0.92
Locus YOR316C, strain cot1, stronger effect = lower value
  normalized growth: 0.979
Locus YPL256C, strain CLN2, stronger effect = lower value
  normalized growth: 1.07
Locus YPR119W, strain clb2, stronger effect = lower value
  normalized growth: 0.992
Locus YPR141C, strain kar3, stronger effect = lower value
  normalized growth: 0.992
Locus YPR163C, strain tif3, stronger effect = lower value
  normalized growth: 0.99
Locus YPR167C, strain met16, stronger effect = lower value
  normalized growth: 0.902 (active)
Strain wtn01, stronger effect = lower value
  normalized growth: 0.816 (active)
